Test results reported in PubChem BioAssay (NCI).
About 83,000 compounds went through this panel and 20% of them were active in at least one assay; those are over-represented in the sample as a whole.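 Percent growth is the endpoint: 0 to 100 indicates growth inhibition (40 means 60% inhibition), 0 means no net growth, and negative values indicate cell death.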 Active and inactive are the calls of the source. How the source made its calls: active means growth percent below 10; inactive means the rest.

How the values were obtained:
Experiment in all cases: NCI-60 one-dose screen, 48 h (100 = growth as untreated, 0 = no growth, -100 = all killed)
Conditions in all cases: 10 µM unless noted
NCI-H23 lung = test system: NCI-H23 lung
NCI-H226 lung = test system: NCI-H226 lung
NCI-H322M lung = test system: NCI-H322M lung
HOP-62 NSCLC = test system: HOP-62 NSCLC
NCI-H460 lung = test system: NCI-H460 lung
HOP-92 NSCLC = test system: HOP-92 NSCLC
NCI-H522 lung = test system: NCI-H522 lung
A549/ATCC NSCLC = test system: A549/ATCC NSCLC
786-0 renal = test system: 786-0 renal
COLO 205 colon = test system: COLO 205 colon
DU-145 prostate = test system: DU-145 prostate
K-562 leukemia = test system: K-562 leukemia
MALME-3M melanoma = test system: MALME-3M melanoma
MDA-MB-231 breast = test system: MDA-MB-231 breast
RXF 393 renal = test system: RXF 393 renal
SF-268 CNS = test system: SF-268 CNS
SF-295 CNS = test system: SF-295 CNS
SF-539 CNS = test system: SF-539 CNS
UACC-257 melanoma = test system: UACC-257 melanoma
M14 melanoma = test system: M14 melanoma

Measured: growth

NS(=O)(=O)c1ccc(CN=C2NC(=O)S/C2=C\c2ccc(Br)cc2)cc1
inactive: NCI-H23 lung 97.6% | NCI-H226 lung 96.9% | NCI-H322M lung 91% | HOP-62 NSCLC 103% | NCI-H460 lung 101% | HOP-92 NSCLC 90.5% | NCI-H522 lung 90.8% | A549/ATCC NSCLC 98.3% | 786-0 renal 94.1% | COLO 205 colon 106% | DU-145 prostate 111% | K-562 leukemia 102% | MALME-3M melanoma 93.8% | MDA-MB-231 breast 101% | RXF 393 renal 105% | SF-268 CNS 92.3% | SF-295 CNS 102% | SF-539 CNS 92.3% | UACC-257 melanoma 102% | M14 melanoma 102%

O=C1/C(=C/c2ccc(Cl)cc2)SC(=S)N1CCc1ccc(O)cc1
active: NCI-H522 lung -30%
inactive: NCI-H23 lung 89.7% | NCI-H226 lung 96.1% | NCI-H322M lung 99.3% | HOP-62 NSCLC 99.9% | NCI-H460 lung 99.3% | HOP-92 NSCLC 73.7% | A549/ATCC NSCLC 87% | 786-0 renal 78.6% | COLO 205 colon 110% | DU-145 prostate 50.2% | K-562 leukemia 96.9% | MALME-3M melanoma 81.5% | MDA-MB-231 breast 84% | RXF 393 renal 94.1% | SF-268 CNS 85% | SF-295 CNS 102% | SF-539 CNS 80% | UACC-257 melanoma 99.5% | M14 melanoma 104%

CN1CCN(Cc2ccc(NC(=O)c3cncc(C#Cc4cncn5ccnc45)c3)cc2C(F)(F)F)CC1
active: K-562 leukemia 4.35% | MALME-3M melanoma 2.25% | M14 melanoma 7.22%
inactive: NCI-H23 lung 63.1% | NCI-H226 lung 34.4% | NCI-H322M lung 105% | HOP-62 NSCLC 81.4% | NCI-H460 lung 64.3% | HOP-92 NSCLC 38.8% | NCI-H522 lung 47.3% | A549/ATCC NSCLC 74% | 786-0 renal 87.5% | COLO 205 colon 32.3% | DU-145 prostate 86.2% | MDA-MB-231 breast 54.5% | RXF 393 renal 90.4% | SF-268 CNS 92.4% | SF-295 CNS 91.7% | SF-539 CNS 52.4% | UACC-257 melanoma 58.4%

O=[N+]([O-])c1ccc(Nc2nc(NCCN3CCOCC3)ncc2[N+](=O)[O-])cc1
inactive: NCI-H23 lung 89.9% | NCI-H226 lung 92% | NCI-H322M lung 85% | HOP-62 NSCLC 96% | NCI-H460 lung 94.4% | HOP-92 NSCLC 89.9% | NCI-H522 lung 72.6% | A549/ATCC NSCLC 98.9% | 786-0 renal 92.6% | COLO 205 colon 97.1% | DU-145 prostate 92.5% | K-562 leukemia 103% | MALME-3M melanoma 91% | MDA-MB-231 breast 95.8% | RXF 393 renal 63% | SF-268 CNS 93.8% | SF-295 CNS 98.6% | SF-539 CNS 93.9% | UACC-257 melanoma 109% | M14 melanoma 95%

N#Cc1c(-c2ccc(Cl)cc2)nc(NN=Cc2ccco2)nc1N1CCOCC1
inactive: NCI-H23 lung 70.8% | NCI-H226 lung 70.8% | NCI-H322M lung 69.4% | HOP-62 NSCLC 66.4% | NCI-H460 lung 68.2% | HOP-92 NSCLC 40.6% | NCI-H522 lung 62.3% | A549/ATCC NSCLC 78.9% | 786-0 renal 74% | COLO 205 colon 75.2% | DU-145 prostate 85.4% | K-562 leukemia 104% | MALME-3M melanoma 42.4% | MDA-MB-231 breast 74.5% | RXF 393 renal 52.2% | SF-268 CNS 74.5% | SF-295 CNS 73.8% | SF-539 CNS 75.3% | UACC-257 melanoma 87.9% | M14 melanoma 71.4%

COc1cc(CNc2oc(-c3ccccc3)c(-c3ccccc3)c2C#N)cc(CN2CCN(C)CC2)c1O
inactive: NCI-H23 lung 73.1% | NCI-H226 lung 88% | NCI-H322M lung 89.2% | HOP-62 NSCLC 79.2% | NCI-H460 lung 33.4% | HOP-92 NSCLC 43.9% | NCI-H522 lung 71.5% | A549/ATCC NSCLC 56.8% | 786-0 renal 67.2% | COLO 205 colon 54.3% | DU-145 prostate 59.9% | MALME-3M melanoma 20.6% | MDA-MB-231 breast 75.3% | RXF 393 renal 42.8% | SF-268 CNS 69.8% | SF-295 CNS 51.7% | SF-539 CNS 71.3%
active: K-562 leukemia -9.86% | UACC-257 melanoma -4.26% | M14 melanoma -62.2%

C(=C\c1nccc2c1[nH]c1ccccc12)/c1ccccc1
inactive: NCI-H23 lung 34.3% | NCI-H226 lung 51.6% | NCI-H322M lung 29.9% | HOP-62 NSCLC 40.7% | HOP-92 NSCLC 45.4% | A549/ATCC NSCLC 21.4% | 786-0 renal 35.8% | K-562 leukemia 69.2% | MALME-3M melanoma 29.4% | MDA-MB-231 breast 30.7% | SF-268 CNS 41.8% | UACC-257 melanoma 37.5% | M14 melanoma 19.8%
active: NCI-H460 lung 4.91% | NCI-H522 lung 4.33% | COLO 205 colon 3.43% | DU-145 prostate 9.25% | RXF 393 renal -44.6% | SF-295 CNS -32% | SF-539 CNS 7.92%

O=C(/C=C/C=C/c1ccc2c(c1)OCO2)N/N=C\c1ccc(O)cc1O
inactive: NCI-H23 lung 30% | NCI-H226 lung 37.6% | NCI-H322M lung 17.8% | HOP-62 NSCLC 27.1% | NCI-H460 lung 14% | HOP-92 NSCLC 53.4% | NCI-H522 lung 21.1% | A549/ATCC NSCLC 36.1% | 786-0 renal 29% | COLO 205 colon 14% | DU-145 prostate 44% | K-562 leukemia 11.6% | MALME-3M melanoma 40.3% | MDA-MB-231 breast 34.4% | RXF 393 renal 57.9% | SF-268 CNS 24.4% | SF-295 CNS 13.8% | SF-539 CNS 13.3% | UACC-257 melanoma 28.5% | M14 melanoma 30.3%

Cc1nn(-c2ccc(F)cc2)c2ncnc(Nc3ccc(NC(=O)Nc4ccc(Cl)c(C(F)(F)F)c4)cc3)c12
active: HOP-92 NSCLC -8.33% | COLO 205 colon 4.15% | SF-295 CNS 6.74%
inactive: NCI-H23 lung 22.4% | NCI-H226 lung 58% | NCI-H322M lung 67.5% | HOP-62 NSCLC 45% | NCI-H460 lung 10.9% | NCI-H522 lung 12.1% | A549/ATCC NSCLC 50.7% | 786-0 renal 40.7% | DU-145 prostate 41.8% | K-562 leukemia 15.3% | MALME-3M melanoma 34% | MDA-MB-231 breast 71.6% | RXF 393 renal 19.4% | SF-268 CNS 66% | SF-539 CNS 48.2% | UACC-257 melanoma 26.8% | M14 melanoma 38.1%

CCC(=O)c1ccc(Cl)s1
inactive: NCI-H23 lung 104% | NCI-H226 lung 103% | NCI-H322M lung 134% | HOP-62 NSCLC 109% | NCI-H460 lung 99% | HOP-92 NSCLC 102% | NCI-H522 lung 93.7% | A549/ATCC NSCLC 98.7% | 786-0 renal 105% | COLO 205 colon 101% | DU-145 prostate 111% | K-562 leukemia 109% | MALME-3M melanoma 115% | MDA-MB-231 breast 106% | RXF 393 renal 115% | SF-268 CNS 94.8% | SF-295 CNS 113% | SF-539 CNS 114% | UACC-257 melanoma 104% | M14 melanoma 103%

CNC(=O)c1cc(Oc2ccc(NC(=O)Nc3ccc(Cl)c(OC(F)(F)F)c3)c(F)c2)ccn1
inactive: NCI-H226 lung 31.5% | NCI-H322M lung 71.7% | HOP-62 NSCLC 39% | NCI-H460 lung 37.4% | HOP-92 NSCLC 28.9% | A549/ATCC NSCLC 24.7% | 786-0 renal 58% | DU-145 prostate 56.7% | MDA-MB-231 breast 35.3% | RXF 393 renal 82.3% | SF-268 CNS 45.2% | SF-295 CNS 21.3% | SF-539 CNS 50.6%
active: NCI-H23 lung 7.09% | NCI-H522 lung 5.56% | COLO 205 colon 6.8% | K-562 leukemia 6.83% | MALME-3M melanoma 1.66% | UACC-257 melanoma 1.86% | M14 melanoma 4.35%

COc1cc(/C=C/c2cc(/C=C/c3ccc(O)c(OC)c3)n(-c3c(C)cccc3C)c(=O)n2)ccc1O
active: NCI-H23 lung 2.99% | NCI-H226 lung 4.63% | HOP-62 NSCLC -2.09% | NCI-H460 lung 7.91% | HOP-92 NSCLC -3.15% | NCI-H522 lung -10.2% | A549/ATCC NSCLC 2.96% | COLO 205 colon -40.9% | K-562 leukemia 5.52% | MALME-3M melanoma -14% | RXF 393 renal -32.1% | SF-268 CNS 8.69% | SF-295 CNS 8.43% | SF-539 CNS -23.5% | UACC-257 melanoma -6.5% | M14 melanoma 8.07%
inactive: NCI-H322M lung 15.9% | 786-0 renal 12.6% | DU-145 prostate 12.7% | MDA-MB-231 breast 23.1%

COc1ccc(/C=C/c2nc(-c3n[nH]c(=O)n3-c3ccccc3)c3ccccc3n2)cc1
inactive: NCI-H23 lung 94.8% | NCI-H226 lung 93.5% | NCI-H322M lung 93.7% | HOP-62 NSCLC 95.8% | NCI-H460 lung 100% | HOP-92 NSCLC 101% | NCI-H522 lung 85.6% | A549/ATCC NSCLC 99.9% | 786-0 renal 94% | COLO 205 colon 105% | DU-145 prostate 102% | K-562 leukemia 95.7% | MALME-3M melanoma 94.3% | MDA-MB-231 breast 94.5% | RXF 393 renal 101% | SF-268 CNS 97.3% | SF-295 CNS 99.6% | SF-539 CNS 101% | UACC-257 melanoma 106% | M14 melanoma 94.1%

Cc1ccc2c(C(C[N+](=O)[O-])c3ccco3)c(-c3ccccc3)[nH]c2c1 (stereo not given)
inactive: NCI-H23 lung 51.3% | NCI-H226 lung 46.5% | NCI-H322M lung 53.3% | HOP-62 NSCLC 24% | NCI-H460 lung 13.9% | HOP-92 NSCLC 39.9% | A549/ATCC NSCLC 33.3% | 786-0 renal 31.2% | COLO 205 colon 21.8% | DU-145 prostate 49.6% | K-562 leukemia 11.5% | MALME-3M melanoma 47.1% | MDA-MB-231 breast 41.8% | RXF 393 renal 35.2% | SF-268 CNS 37.8% | SF-539 CNS 20.4% | UACC-257 melanoma 43.4%
active: NCI-H522 lung -11.7% | SF-295 CNS 7.56% | M14 melanoma 7.34%

N#Cc1cnn(-c2nc3c(Cl)cccc3s2)c1N
inactive: NCI-H23 lung 82.6% | NCI-H226 lung 76.2% | NCI-H322M lung 95% | HOP-62 NSCLC 81.3% | NCI-H460 lung 73.4% | HOP-92 NSCLC 38.8% | NCI-H522 lung 67.7% | A549/ATCC NSCLC 83.6% | 786-0 renal 89.4% | COLO 205 colon 92.3% | DU-145 prostate 96% | K-562 leukemia 92.8% | MALME-3M melanoma 85.9% | MDA-MB-231 breast 60.6% | RXF 393 renal 92.7% | SF-268 CNS 87% | SF-295 CNS 82.3% | SF-539 CNS 82.2% | UACC-257 melanoma 102% | M14 melanoma 96.1%
